Results as given in publication PMC7862700, “An all-to-all approach to the identification of sequence-specific readers for epigenetic DNA modifications on cytosine”.

Legend:
Test in all cases: DAPPL (digital affinity profiling via proximity ligation, sequencing); 10 mM Tris-HCl pH 7.5, 50 mM NaCl, 1 mM DTT, 4% glycerol, room temperature, 30 min; GST-TFs on glutathione beads, 16-mer random dsDNA library, 0.1% formaldehyde crosslink after washing; high values mean tight binding
Settings in all cases: protein: recombinant; tags: N-terminal GST; dsDNA, one strand shown
ELK1 = biological target: T1, ELK1 (Homo sapiens, UniProt P19419 1-428)
T1 sequence: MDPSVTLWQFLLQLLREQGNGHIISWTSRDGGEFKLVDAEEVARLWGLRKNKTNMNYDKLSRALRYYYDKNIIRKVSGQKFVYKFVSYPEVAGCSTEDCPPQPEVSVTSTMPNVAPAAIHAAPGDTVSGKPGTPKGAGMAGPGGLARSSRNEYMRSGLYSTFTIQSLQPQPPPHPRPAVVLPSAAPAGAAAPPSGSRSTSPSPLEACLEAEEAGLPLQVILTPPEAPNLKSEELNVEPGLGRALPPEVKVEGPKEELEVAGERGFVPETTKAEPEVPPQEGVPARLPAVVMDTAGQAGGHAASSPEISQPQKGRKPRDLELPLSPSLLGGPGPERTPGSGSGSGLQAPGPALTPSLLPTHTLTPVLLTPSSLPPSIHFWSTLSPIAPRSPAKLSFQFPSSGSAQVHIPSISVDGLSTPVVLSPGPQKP
Summary of the method: (§1)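 Human transcription factors fused to GST were expressed in yeast, captured on glutathione beads, given DNA barcodes and pooled with a GST-only negative control. Pools were incubated with 200 nmole of a 16-mer random double-stranded DNA library in Tris/NaCl/DTT/glycerol buffer at room temperature for 30 min. They were then washed, crosslinked with 0.1% formaldehyde, proximity-ligated (BsaI/T4 ligase, 1 h, 37 °C), PCR-amplified and sequenced on an Illumina NextSeq500. Binding signal is each 6-mer's read frequency for a factor divided by its frequency for the GST control.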

GABPA = biological target: T2, GABPA (Homo sapiens, UniProt Q06546 1-454)
T2 sequence: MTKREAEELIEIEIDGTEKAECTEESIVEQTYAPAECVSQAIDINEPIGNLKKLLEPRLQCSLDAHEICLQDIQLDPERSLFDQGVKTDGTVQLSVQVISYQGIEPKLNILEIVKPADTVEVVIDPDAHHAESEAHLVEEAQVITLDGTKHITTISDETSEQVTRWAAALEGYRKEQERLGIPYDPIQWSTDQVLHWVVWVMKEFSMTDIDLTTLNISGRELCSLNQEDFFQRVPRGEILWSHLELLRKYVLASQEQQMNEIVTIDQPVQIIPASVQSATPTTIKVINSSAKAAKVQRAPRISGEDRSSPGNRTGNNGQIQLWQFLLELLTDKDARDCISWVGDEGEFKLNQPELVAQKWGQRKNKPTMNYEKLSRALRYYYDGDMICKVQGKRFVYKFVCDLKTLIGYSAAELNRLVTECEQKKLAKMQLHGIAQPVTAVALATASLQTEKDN
Summary of the method: as §1

ERG = biological target: T3, ERG (Homo sapiens, UniProt P11308 1-479)
T3 sequence: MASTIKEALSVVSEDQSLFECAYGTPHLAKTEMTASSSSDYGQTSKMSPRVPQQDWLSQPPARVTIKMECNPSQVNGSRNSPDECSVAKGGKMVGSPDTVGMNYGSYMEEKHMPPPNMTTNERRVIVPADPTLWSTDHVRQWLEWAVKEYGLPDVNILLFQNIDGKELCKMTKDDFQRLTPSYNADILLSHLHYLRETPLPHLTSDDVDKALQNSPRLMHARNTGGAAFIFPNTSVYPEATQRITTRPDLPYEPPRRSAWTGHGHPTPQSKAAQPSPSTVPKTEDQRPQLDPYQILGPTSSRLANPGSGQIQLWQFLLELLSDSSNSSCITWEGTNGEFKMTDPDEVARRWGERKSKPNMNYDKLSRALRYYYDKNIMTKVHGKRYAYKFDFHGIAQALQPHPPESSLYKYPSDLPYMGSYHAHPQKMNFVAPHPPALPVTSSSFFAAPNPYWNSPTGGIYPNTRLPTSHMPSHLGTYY
Summary of the method: as §1

ELF1 = ELF1 (Homo sapiens, UniProt P32519 1-619)
Summary of the method: as §1

EHF = biological target: T4, EHF (Homo sapiens, UniProt Q9NZC4 1-300)
T4 sequence: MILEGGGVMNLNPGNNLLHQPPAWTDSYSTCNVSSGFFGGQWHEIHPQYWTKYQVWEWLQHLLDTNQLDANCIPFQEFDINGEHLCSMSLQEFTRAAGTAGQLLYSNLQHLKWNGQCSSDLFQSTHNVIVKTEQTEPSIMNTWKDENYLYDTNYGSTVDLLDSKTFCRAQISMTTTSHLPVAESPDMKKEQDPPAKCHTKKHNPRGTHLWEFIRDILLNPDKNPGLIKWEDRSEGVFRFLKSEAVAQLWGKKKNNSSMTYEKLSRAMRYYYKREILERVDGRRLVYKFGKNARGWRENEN
Summary of the method: as §1

SPIB = SPIB (Homo sapiens, UniProt Q01892 1-262)
Summary of the method: as §1

FEV = biological target: T5, FEV (Homo sapiens, UniProt Q99581 1-238)
T5 sequence: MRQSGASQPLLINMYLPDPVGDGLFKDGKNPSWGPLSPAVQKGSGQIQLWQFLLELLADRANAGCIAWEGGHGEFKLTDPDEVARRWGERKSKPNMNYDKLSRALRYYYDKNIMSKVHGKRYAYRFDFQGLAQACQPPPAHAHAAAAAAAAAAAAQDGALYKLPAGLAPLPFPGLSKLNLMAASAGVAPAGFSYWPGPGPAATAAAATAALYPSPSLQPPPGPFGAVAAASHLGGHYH
Summary of the method: as §1

ETV5 = ETV5 (Homo sapiens, UniProt P41161 1-510)
Summary of the method: as §1

ELF4 = ELF4 (Homo sapiens, UniProt Q99607 1-663)
Summary of the method: as §1

ETV2 = biological target: T6, ETV2 (Homo sapiens, UniProt O00321 1-342)
T6 sequence: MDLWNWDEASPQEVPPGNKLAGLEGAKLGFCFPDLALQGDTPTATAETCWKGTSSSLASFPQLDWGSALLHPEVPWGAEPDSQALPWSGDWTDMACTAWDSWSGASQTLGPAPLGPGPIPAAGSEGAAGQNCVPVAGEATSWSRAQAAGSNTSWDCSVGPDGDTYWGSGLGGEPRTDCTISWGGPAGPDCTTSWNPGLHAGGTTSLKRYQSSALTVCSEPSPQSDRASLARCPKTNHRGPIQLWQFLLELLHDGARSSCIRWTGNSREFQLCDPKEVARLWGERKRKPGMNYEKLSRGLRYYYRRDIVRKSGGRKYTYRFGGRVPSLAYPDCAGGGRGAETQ
Summary of the method: as §1

ELF3 = biological target: T7, ELF3 (Homo sapiens, UniProt P78545 1-371)
T7 sequence: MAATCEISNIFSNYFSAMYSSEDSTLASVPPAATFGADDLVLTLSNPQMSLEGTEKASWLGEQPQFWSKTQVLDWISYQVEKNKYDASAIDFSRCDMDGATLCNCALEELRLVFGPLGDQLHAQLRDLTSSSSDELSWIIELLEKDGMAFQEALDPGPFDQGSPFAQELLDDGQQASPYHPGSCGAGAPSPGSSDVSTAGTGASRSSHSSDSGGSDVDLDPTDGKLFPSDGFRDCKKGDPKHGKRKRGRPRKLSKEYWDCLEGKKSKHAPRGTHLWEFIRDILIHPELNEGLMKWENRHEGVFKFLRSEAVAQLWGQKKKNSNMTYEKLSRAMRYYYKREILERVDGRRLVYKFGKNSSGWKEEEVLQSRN
Summary of the method: as §1

ETV1 = ETV1 (Homo sapiens, UniProt P50549 1-477)
Summary of the method: as §1

ERF = biological target: T8, ERF (Homo sapiens, UniProt P50548 1-548)
T8 sequence: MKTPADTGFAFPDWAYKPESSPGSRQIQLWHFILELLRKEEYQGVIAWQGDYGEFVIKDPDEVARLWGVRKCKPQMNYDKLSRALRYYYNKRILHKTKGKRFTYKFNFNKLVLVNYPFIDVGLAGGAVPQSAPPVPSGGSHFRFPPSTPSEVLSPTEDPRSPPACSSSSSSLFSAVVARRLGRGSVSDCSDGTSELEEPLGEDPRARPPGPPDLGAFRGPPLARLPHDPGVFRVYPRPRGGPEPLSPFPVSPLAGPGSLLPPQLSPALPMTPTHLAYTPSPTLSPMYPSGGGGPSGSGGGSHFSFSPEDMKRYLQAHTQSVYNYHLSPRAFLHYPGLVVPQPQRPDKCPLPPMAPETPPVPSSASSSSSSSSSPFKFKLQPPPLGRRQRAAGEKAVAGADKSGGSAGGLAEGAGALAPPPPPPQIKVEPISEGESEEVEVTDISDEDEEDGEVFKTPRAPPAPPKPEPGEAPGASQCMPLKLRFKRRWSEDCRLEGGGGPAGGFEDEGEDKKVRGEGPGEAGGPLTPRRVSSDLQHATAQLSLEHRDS
Summary of the method: as §1

SPDEF = biological target: T9, SPDEF (Homo sapiens, UniProt O95238 1-335)
T9 sequence: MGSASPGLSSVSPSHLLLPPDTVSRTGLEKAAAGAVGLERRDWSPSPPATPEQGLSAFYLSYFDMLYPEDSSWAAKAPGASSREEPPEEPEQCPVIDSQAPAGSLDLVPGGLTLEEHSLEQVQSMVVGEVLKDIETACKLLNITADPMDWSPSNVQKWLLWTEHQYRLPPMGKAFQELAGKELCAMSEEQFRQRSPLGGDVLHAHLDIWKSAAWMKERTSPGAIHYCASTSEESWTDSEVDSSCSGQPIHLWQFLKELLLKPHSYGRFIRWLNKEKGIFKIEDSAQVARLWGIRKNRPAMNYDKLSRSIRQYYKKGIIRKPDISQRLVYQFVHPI
Summary of the method: as §1

ETV3 = biological target: T10, ETV3 (Homo sapiens, UniProt P41162-2 1-143)
T10 sequence: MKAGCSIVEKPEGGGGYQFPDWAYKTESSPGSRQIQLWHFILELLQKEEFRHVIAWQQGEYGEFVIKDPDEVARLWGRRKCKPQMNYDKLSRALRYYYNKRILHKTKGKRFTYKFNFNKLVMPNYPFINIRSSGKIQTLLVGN
Summary of the method: as §1

ELK4 = biological target: T11, ELK4 (Homo sapiens, UniProt P28324-2 1-405)
T11 sequence: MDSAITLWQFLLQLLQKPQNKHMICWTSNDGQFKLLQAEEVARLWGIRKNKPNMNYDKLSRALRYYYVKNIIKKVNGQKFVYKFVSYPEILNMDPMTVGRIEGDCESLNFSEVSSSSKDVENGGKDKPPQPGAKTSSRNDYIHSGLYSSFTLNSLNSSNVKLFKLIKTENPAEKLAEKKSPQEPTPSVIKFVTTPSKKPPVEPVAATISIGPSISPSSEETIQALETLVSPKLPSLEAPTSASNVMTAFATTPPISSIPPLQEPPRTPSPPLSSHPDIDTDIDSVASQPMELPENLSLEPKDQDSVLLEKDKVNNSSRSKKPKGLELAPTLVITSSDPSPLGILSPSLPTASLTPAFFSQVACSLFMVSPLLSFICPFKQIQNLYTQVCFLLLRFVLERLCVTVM
Summary of the method: as §1

Chain of ETV5 (P41161 whole entry): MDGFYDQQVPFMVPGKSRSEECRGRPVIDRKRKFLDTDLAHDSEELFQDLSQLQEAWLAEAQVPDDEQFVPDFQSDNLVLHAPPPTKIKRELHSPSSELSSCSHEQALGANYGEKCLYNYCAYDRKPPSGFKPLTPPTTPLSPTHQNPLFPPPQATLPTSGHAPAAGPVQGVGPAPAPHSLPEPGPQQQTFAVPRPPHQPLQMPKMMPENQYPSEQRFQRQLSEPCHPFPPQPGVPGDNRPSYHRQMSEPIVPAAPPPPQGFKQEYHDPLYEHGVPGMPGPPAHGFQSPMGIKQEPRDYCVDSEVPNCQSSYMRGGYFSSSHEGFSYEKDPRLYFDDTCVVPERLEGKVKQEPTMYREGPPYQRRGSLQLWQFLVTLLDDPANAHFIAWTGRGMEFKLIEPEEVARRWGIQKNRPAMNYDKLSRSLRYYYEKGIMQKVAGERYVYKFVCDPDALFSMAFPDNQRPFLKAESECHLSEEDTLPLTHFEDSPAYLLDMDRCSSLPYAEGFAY
Chain of SPIB (Q01892 whole entry): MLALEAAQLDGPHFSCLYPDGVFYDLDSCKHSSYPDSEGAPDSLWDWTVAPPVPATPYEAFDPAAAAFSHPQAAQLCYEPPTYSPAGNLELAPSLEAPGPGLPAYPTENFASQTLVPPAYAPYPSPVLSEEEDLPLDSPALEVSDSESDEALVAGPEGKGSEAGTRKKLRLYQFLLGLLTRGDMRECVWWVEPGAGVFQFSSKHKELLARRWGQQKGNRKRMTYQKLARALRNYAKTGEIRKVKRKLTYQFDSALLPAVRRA
Chain of ETV1 (P50549 whole entry): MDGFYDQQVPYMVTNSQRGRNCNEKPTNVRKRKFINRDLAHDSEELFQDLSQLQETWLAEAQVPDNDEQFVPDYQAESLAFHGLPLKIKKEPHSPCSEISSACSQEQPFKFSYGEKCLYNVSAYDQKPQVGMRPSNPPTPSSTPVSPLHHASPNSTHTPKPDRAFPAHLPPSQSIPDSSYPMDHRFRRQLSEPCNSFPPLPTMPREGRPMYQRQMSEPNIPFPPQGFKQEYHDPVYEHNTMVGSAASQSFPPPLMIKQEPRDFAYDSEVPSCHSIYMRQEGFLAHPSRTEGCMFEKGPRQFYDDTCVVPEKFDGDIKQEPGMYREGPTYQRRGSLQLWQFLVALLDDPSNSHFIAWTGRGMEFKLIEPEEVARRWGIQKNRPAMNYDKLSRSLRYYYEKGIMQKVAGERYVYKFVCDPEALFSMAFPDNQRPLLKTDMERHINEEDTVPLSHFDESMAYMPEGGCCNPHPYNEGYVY
Chain of ELF1 (P32519 whole entry): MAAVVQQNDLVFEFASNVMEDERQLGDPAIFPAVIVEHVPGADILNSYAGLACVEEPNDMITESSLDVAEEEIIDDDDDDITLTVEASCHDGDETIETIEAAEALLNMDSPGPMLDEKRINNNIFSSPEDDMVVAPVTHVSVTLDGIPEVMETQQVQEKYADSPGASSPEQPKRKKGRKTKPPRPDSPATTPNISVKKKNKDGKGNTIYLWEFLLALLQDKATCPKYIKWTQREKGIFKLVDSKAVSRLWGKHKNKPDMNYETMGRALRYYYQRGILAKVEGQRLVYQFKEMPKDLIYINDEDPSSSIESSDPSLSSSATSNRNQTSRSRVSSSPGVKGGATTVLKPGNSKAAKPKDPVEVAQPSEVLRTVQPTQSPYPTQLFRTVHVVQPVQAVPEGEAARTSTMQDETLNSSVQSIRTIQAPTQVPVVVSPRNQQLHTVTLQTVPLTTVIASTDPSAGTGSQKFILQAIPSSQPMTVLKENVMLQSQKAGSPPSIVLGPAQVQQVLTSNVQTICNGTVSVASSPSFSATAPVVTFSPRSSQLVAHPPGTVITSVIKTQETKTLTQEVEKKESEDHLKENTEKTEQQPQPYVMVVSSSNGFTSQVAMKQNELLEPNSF
Chain of ELF4 (Q99607 whole entry): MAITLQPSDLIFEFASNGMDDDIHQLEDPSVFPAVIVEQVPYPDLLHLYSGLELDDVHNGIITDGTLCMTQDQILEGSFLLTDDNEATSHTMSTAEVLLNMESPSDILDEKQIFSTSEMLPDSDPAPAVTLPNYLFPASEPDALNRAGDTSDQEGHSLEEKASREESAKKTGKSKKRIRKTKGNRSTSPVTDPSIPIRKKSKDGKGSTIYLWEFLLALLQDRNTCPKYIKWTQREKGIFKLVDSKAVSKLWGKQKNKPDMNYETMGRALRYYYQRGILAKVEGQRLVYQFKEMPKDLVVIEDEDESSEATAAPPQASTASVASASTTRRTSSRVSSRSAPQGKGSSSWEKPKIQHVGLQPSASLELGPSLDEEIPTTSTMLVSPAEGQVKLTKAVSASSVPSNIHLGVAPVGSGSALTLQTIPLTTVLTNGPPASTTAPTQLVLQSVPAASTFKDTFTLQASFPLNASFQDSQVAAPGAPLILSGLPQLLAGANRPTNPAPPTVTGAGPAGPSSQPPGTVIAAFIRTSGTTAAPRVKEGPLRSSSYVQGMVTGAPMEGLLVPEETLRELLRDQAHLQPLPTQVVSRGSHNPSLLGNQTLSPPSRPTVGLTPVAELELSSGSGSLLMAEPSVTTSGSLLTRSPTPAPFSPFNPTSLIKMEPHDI

| Sequence | binding signal (ELK1) | binding signal (GABPA) | binding signal (ERG) | binding signal (ELF1) | binding signal (EHF) | binding signal (SPIB) | binding signal (FEV) | binding signal (ETV5) | binding signal (ELF4) | binding signal (ETV2) | binding signal (ELF3) | binding signal (ETV1) | binding signal (ERF) | binding signal (SPDEF) | binding signal (ETV3) | binding signal (ELK4) |
| --- | --- | --- | --- | --- | --- | --- | --- | --- | --- | --- | --- | --- | --- | --- | --- | --- |
| TCGTAT | 1.08 fold enrichment (6-mer frequency, TF over GST control) | 1.01 fold enrichment (6-mer frequency, TF over GST control) | 1.03 fold enrichment (6-mer frequency, TF over GST control) | 1.03 fold enrichment (6-mer frequency, TF over GST control) | 1 fold enrichment (6-mer frequency, TF over GST control) | 1.07 fold enrichment (6-mer frequency, TF over GST control) | 1.05 fold enrichment (6-mer frequency, TF over GST control) | 1.02 fold enrichment (6-mer frequency, TF over GST control) | 1.02 fold enrichment (6-mer frequency, TF over GST control) | 1.12 fold enrichment (6-mer frequency, TF over GST control) | 1.05 fold enrichment (6-mer frequency, TF over GST control) | 1 fold enrichment (6-mer frequency, TF over GST control) | 1.06 fold enrichment (6-mer frequency, TF over GST control) | 1.05 fold enrichment (6-mer frequency, TF over GST control) | 1.05 fold enrichment (6-mer frequency, TF over GST control) | – |
| GACTTA | – | 1.03 fold enrichment (6-mer frequency, TF over GST control) | – | – | 1.04 fold enrichment (6-mer frequency, TF over GST control) | – | – | 1.01 fold enrichment (6-mer frequency, TF over GST control) | – | – | – | – | – | – | 1.02 fold enrichment (6-mer frequency, TF over GST control) | 1 fold enrichment (6-mer frequency, TF over GST control) |
